Consider 56 compounds from PubChem BioAssay AID372 (MTDP, 2006).

Among all 100,000 compounds or so, about 770 (0.77%) were called active. The entries come from a sample that favours actives as a whole. Unmarked numbers belong to inactive results. No stated cut-off is given here; in the data, active means inhibition above about 50%; inactive means the rest.

The experiment deals with Gag-Pol polyprotein (Human immunodeficiency virus type 1 group M subtype B (isolate HXB2)) (UniProt P04585). Put plainly: RNase H inhibition, HIV 1 Gag Pol polyprotein, FRET biochemical assay, screening (AID 372). The conditions noted are these: HIV-1 RT RNase H, FRET RNA/DNA substrate fluorescence; at 10 µM; hits give high values.
Turning to `Clc1ccc(-c2nnc(-c3ccc4c(c3)OCO4)o2)c(Cl)c1`, the inhibition was 3%.

As for `O=C(CN1C(=O)c2cccc3cccc(c23)C1=O)NCc1ccc2c(c1)OCO2`, the inhibition was 5%.

For the compound `Cc1cccc(-c2nc3cc(NC(=O)Cc4ccc(Cl)cc4)ccc3o2)c1`, the inhibition was 53% (active).

As to `COC(=O)c1ccccc1NC(=O)c1cccc(C)c1`, the inhibition is 4%.

For the compound `Cc1cccc(N2CCN(C(=O)c3c(-c4ccccc4Cl)noc3C)CC2)c1C`, the inhibition was 9%.

With `COc1ccc(CCN(C)C2CC(=O)N(c3ccc(F)cc3)C2=O)cc1OC` (stereo unspecified), the inhibition is 0%.

As to `COc1ccc(OCC(=O)N/N=C\c2cc(O)c(O)c(Br)c2)c(Br)c1`, the inhibition is 64% (active).

On to `Cc1cccc(/C=C2\C(=O)NC(=O)N(c3cccc(Br)c3)C2=O)c1`, for which the inhibition is 10%.

Turning to `Cc1ccc([N+](=O)[O-])cc1-c1ccc(/C=C(\C#N)C(=O)NCc2ccco2)o1`, the inhibition was 1%.

With `CCc1ncc(C(O)c2ccccc2OC)n1C` (stereo unspecified), the inhibition is 5%.

As to `COc1ccc(C(=O)NC(=S)Nc2ccc3oc(-c4ccc(OC)c(Cl)c4)nc3c2)cc1`, the inhibition was 20%.

As for `CCOC(=O)c1c(NC(=O)Cc2ccc(OC)cc2)sc2c1CCN(C(=O)OCC)C2`, the inhibition is 50% (active).

As for `COc1ccc(/C=C\C(=O)c2c(-c3ccccc3)c3cc(C)ccc3[nH]c2=O)cc1`, the inhibition is 7%.

For the compound `CCc1ccc(C=NC23CN4CN(CN(C4)C2)C3)s1`, the inhibition was 5%.

Consider `Oc1c(Br)cc(/C=N/Nc2nc(N3CCCCC3)nc(N3CCCCC3)n2)c(O)c1Br`, for which the inhibition was 29%.

Consider `Cc1ccc(-c2nc3ccccc3c(=O)[nH]2)cc1`, for which the inhibition was 7%.

Turning to `CCC(Oc1ccccc1)C(=O)Nc1cc(OC)c(Cl)cc1OC` (stereo unspecified), the inhibition is 12%.

With `Cc1ccc(-c2nc3cc(Cl)ccc3o2)cc1NC(=O)c1cccc(Cl)c1Cl`, the inhibition is 16%.

Consider `Cc1ccc(C)n1-c1cc(C(=O)O)cc(C(=O)O)c1`, for which the inhibition was 2%.

`O=C(Nc1ccc(-c2ccc(NC(=O)c3ccccc3Cl)c(Cl)c2)cc1Cl)c1ccccc1Cl`: the inhibition was 51% (active).

`COC(=O)C1=C(C(=O)OC)SC2(S1)C(C(=O)OC)=C(C(=O)OC)SC1=C2c2cccc(C)c2NC1(C)C`: the inhibition is 18%.

As to `O=C1/C(=C/c2ccc(-c3ccc(Cl)cc3C(=O)O)o2)Sc2ccccc21`, the inhibition was 21%.

For `O=C(/C=C/c1ccc(-c2cc(Cl)ccc2Cl)o1)c1ccc(F)cc1`, the inhibition is 52% (active).

As for `N=C1/C(=C/c2ccc(-c3ccc(Cl)cc3Cl)o2)C(=O)N=C2SC(c3ccccc3)=NN12`, the inhibition is 2%.

As to `O=c1c(C=NCC2CCCO2)c(C(F)(F)F)[nH]n1-c1nc2ccccc2s1` (stereo unspecified), the inhibition was 0%.

As to `Cc1ccc(/C=C2\SC(=S)N(CCc3ccccc3)C2=O)cc1`, the inhibition is 3%.

Regarding `O=C(O)C1CCC(c2ccccc2)CC1` (stereo unspecified), the inhibition was 4%.

With `CCc1cc(CC)c(Cc2c(CC)cc(CC)c(/C=N/NC(N)=O)c2CC)c(CC)c1/C=N/NC(N)=O`, the inhibition is 50% (active).

For the compound `CCOC(=O)c1c(NC(=O)CSc2nccn2C)sc2c1CCCC2`, the inhibition is 0%.

Take `CCOc1ccc(C(=O)NC(=S)Nc2ccccn2)cc1Cl`: the inhibition is 12%.

As for `COc1ccc(C(=O)Nc2ccc(NC(=O)c3ccccc3)cc2)cc1[N+](=O)[O-]`, the inhibition is 23%.

For `Clc1ccc(Oc2cccc(CN3CCN(c4ccccc4)CC3)c2)cc1`, the inhibition was 17%.

Regarding `CC(=O)c1cccc(NC(=S)NC(=O)c2ccc(C)cc2)c1`, the inhibition was 17%.

As for `COc1cc(C)cc2oc(=O)c(Cc3ccccc3)c(C)c12`, the inhibition was 22%.

Take `O=C1NC(=S)NC(=O)C1=Cc1cccn1-c1ccc(Cl)cc1`: the inhibition is 11%.

Consider `O=S(=O)(Oc1ccccc1/C=N/NC(=S)Nc1ccccc1)c1ccccc1`, for which the inhibition is 52% (active).

As to `CCN(CC)CCOc1c(C)cc(C)cc1Cl`, the inhibition is 52% (active).

As to `CCc1ccc(OCCN2CCOCC2)cc1`, the inhibition is 50% (active).

Consider `CCOC(=O)C1=C(C)N=c2s/c(=C\c3ccc(-c4ccc(C)c([N+](=O)[O-])c4)o3)c(=O)n2C1c1ccc(OC)cc1` (stereo unspecified), for which the inhibition was 21%.

On to `O=C1NC(=O)C(=Cc2cn(-c3ccccc3)nc2-c2ccc(Br)cc2)C(=O)N1`, for which the inhibition is 59% (active).

As to `COc1cc(/C=N/N=C2/NC(=O)C(CC(=O)Nc3cccc(Cl)c3Cl)S2)ccc1O` (stereo unspecified), the inhibition was 5%.

`Cc1ccc(C)n1-c1ccc(C(=O)O)c(O)c1`: the inhibition was 99% (active).

Take `Cc1ccc(C(=O)NC(=S)Nc2c(C)cccc2C)cc1`: the inhibition was 53% (active).

Take `N#C/C(=C\c1ccccc1[N+](=O)[O-])c1nc(-c2cc3cc([N+](=O)[O-])ccc3oc2=O)cs1`: the inhibition was 52% (active).

In the case of `Cc1ccc2oc(-c3cc(NC(=O)c4ccc(I)cc4)ccc3O)nc2c1`, the inhibition was 10%.

Regarding `Cc1ccccc1C(=O)NNC(=S)Nc1ccccc1`, the inhibition was 7%.

With `O=C(Nc1ccc(Cl)c(Cl)c1)c1cccc2ccccc12`, the inhibition is 8%.

Turning to `CCOc1cc(/C=C2\SC(=S)N(C)C2=O)ccc1O`, the inhibition was 22%.

On to `COc1ccc(-n2nc3cc(C)c(NC(=O)/C=C/c4ccccc4)cc3n2)cc1`, for which the inhibition was 42%.

Turning to `CCc1cc(=O)oc2c(C)c(OCc3ccc(Cl)cc3)ccc12`, the inhibition is 5%.

In the case of `CC(=O)N(c1ccccc1)C1CC(C)Nc2ccccc21` (stereo unspecified), the inhibition is 1%.

Take `COc1ccc(OC)c(C(=S)N2CCOCC2)c1`: the inhibition is 11%.

On to `O=C(CSc1nc2ccccc2s1)NC1CCCCC1`, for which the inhibition is 0%.

`Cc1ccc(N=C2NC(=O)/C(=C/c3ccc(-c4ccc(Cl)c([N+](=O)[O-])c4)o3)S2)cc1Cl`: the inhibition was 31%.

As to `CC1=C(C(=O)OC(C)C)C(c2cccc(F)c2)C2=C(CCCC2=O)N1` (stereo unspecified), the inhibition was 4%.

`COc1cc(-c2nc3sc4c(c3c(=O)[nH]2)CCCC4)ccc1OCC(=O)O`: the inhibition was 5%.
